# Assay results: ChEMBL document CHEMBL3433997, “St. Jude Leishmania screening dataset” (2016)
# Biological target: Solute carrier family 2, facilitated glucose transporter member 1 (Homo sapiens) (UniProt P11166)
# Experiment: ST_JUDE_LEISH: Cytotoxicity at 2uM final concentration against transgenic Leishmania Mexicana promastigotes LmGLUT1 that are glucose transport deficient and complemented with the human glucose transporter GLUT1. Activity is measured by DNA content using SYBR green in vitro
# Format: functional
# Solute carrier family 2, facilitated glucose transporter member 1 (Homo sapiens), sequence (P11166 whole entry): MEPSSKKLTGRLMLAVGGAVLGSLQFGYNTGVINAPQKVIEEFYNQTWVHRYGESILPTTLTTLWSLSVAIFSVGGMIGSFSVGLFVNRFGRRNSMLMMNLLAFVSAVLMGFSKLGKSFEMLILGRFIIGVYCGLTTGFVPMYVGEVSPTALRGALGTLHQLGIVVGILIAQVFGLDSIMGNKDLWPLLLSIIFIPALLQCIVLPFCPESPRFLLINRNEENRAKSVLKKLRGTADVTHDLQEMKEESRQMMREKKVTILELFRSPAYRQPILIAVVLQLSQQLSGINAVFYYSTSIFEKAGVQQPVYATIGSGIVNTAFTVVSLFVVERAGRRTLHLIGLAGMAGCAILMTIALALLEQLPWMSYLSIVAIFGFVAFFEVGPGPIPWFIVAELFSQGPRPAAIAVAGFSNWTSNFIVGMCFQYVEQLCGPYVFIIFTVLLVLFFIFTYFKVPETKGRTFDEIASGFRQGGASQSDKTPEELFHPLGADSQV
row,Compound,inhibition [%]
1,O=C(Cc1ccccc1)NC1(c2ccccc2)CCN(CCc2c[nH]c3ccc(F)cc23)CC1,-0.99
2,Cc1ccc2c(NC(=O)Nc3ccc(N(C)C)cc3)cc(C)nc2c1,5.9
3,O=C(Nc1cccc(CN2CCCN(Cc3ncc[nH]3)CC2)c1)c1ccc(-c2ccccc2)cc1,0.65
4,Cc1cc(O)c(-c2cc(C(=O)Nc3cccnc3)[nH]n2)cc1C,7.05
5,O=C(Nc1ccc(OC2CCN(Cc3ccc(F)cc3)C2)c(Cl)c1)c1ccccc1 (stereo not given),8.62
6,CCOc1ccc(N2CCN(CCCCNC(=O)c3ccc(NC(=O)c4ccc(Cl)cc4)cc3)CC2)c(OCC)c1,1.06
7,COc1cc(C)nc2ccc(NC(=O)Nc3ccccc3[N+](=O)[O-])cc12,2.28
8,CC(C)(C)c1ccccc1OCCCON1C(=N)N=C(N)NC1(C)C,38
9,Clc1cccc(Nc2ccc3c(N4CCCCC4)ncnc3n2)c1,12
10,O=C(Nc1ccc(Cl)cc1)c1ccc(S(=O)(=O)NCC2CCN(CC3CCCCC3)CC2)cc1,2.97
11,N#Cc1ccc(N(CCOC(=O)c2ccc(Br)s2)Cc2ccccc2C(F)(F)F)cc1C(F)(F)F,1.7
12,N#Cc1ccc(-c2cnc3ccc(NCCc4cccnc4)nn23)cc1,-0.81
13,O=C(/C=C/c1ccc(Cl)c(Cl)c1)NCCCCCN1CCCN(C(=S)Nc2ccc(Cl)cc2)CC1,1.38
14,CCCCCOc1ccc(C(=NC)N(CCCCC)CCCCC)c2ccccc12,5.37
15,Cn1nc(-c2ccccc2F)c2cc(C(=O)NC3CCN(Cc4ccccc4)CC3)sc21,-0.18
16,CC(CCON1C(N)=NC(N)=NC1(C)C)c1ccc(Cl)cc1 (stereo not given),21.4
17,Clc1ccccc1CCNCC1CCN(CC2CCCCC2)CC1,4.24
18,Oc1ccccc1CN1CCN(C(c2ccccc2)c2ccccc2)CC1,3.02
19,CC(CN1CCN(C)CC1)C(=O)Nc1ccc(-c2cccc(-c3nc4cc(C(F)(F)F)ccc4[nH]3)c2)cc1 (stereo not given),-0.51
20,O=C(/C=C/c1ccc(C(F)(F)F)cc1)NCCCCCN1CCCN(C(=O)Nc2ccc(Cl)cc2)CC1,5.01

row,Compound,inhibition [%]
1,O=C(C=Cc1cn(-c2ccccc2)nc1-c1cccs1)N1CCN(c2ccncc2)CC1,1.81
2,COc1ccc(NC(=O)[C@H](Cc2ccccc2)Nc2cc(C)nc(NCCc3ccccn3)n2)cc1,4.73
3,O=C(Nc1cccc(-c2cccc(-c3nc4cc(C(F)(F)F)ccc4[nH]3)c2)c1)c1cccnc1Cl,0.15
4,CCCCCN1CCCC1CNS(=O)(=O)c1ccc(C(=O)Nc2cccc(C(F)(F)F)c2)cc1 (stereo not given),0.76
5,CCOC(=O)/C(=N\OC(C)(C)C(=O)NCc1ccc(O)c(O)c1)c1csc(NC(c2ccccc2)(c2ccccc2)c2ccccc2)n1,-2.31
6,NC(=O)Nc1ccc2c(Nc3ccc(OCc4ccccc4)cc3)ncnc2c1,-1.45
7,NCc1cccc(-c2ccccc2CNC2CCN(Cc3ccccc3)CC2)c1,6
8,O=C(NCC1CCC(CNCCCc2ccccc2)CC1)Nc1ccc(Cl)c(Cl)c1 (stereo not given),1.76
9,O=C(Cc1cccnc1)Nc1cccc(-c2cccc(-c3nc4cc(C(F)(F)F)ccc4[nH]3)c2)c1,2.67
10,COc1ccc(NC(=O)c2ccc(-c3cccc(OCc4ccccc4)c3)cc2)cc1N1CCN(C)CC1,1.72
11,COCCNCc1cccc(C#Cc2cc3ncnc(Nc4ccc(OCc5cccc(F)c5)c(Cl)c4)c3s2)n1,5.28
12,CCCNC[C@@H](O)[C@H](Cc1ccccc1)NC(=O)c1cc(NCC)cc(N2CCCCS2(=O)=O)c1,1.97
13,Cc1c(S(=O)(=O)Nc2cccc(CCN3CCCCC3CCN3CCCC3)c2)sc2ccc(Cl)cc12 (stereo not given),-1.39
14,COc1cccc(C(=O)NCc2nnc(S)n2-c2ccc(Cl)c(Cl)c2)c1,-0.13
15,CC(=O)Nc1ccc(Nc2ncc([N+](=O)[O-])c(Nc3ccccc3C(N)=O)n2)cc1,3.27
16,CCC(C(=O)Nc1cc(=O)[nH]c2nc(-c3ccco3)nn12)c1ccccc1 (stereo not given),0.95
17,CCC(CO)NCC(O)Cn1c2ccc(Cl)cc2c2cc(Cl)ccc21 (stereo not given),4.65
18,COC(=O)c1cccc(NC(=O)NC2CCN(c3ccnc(Nc4ccc(F)cc4)n3)C2)c1 (stereo not given),2.08
19,NC(=O)c1cccc(C(=O)Nc2cccc(-c3ccc(-c4nc5ccccc5[nH]4)s3)c2)c1,1.49
20,Nc1ccnc(N2CCC(CCOc3cc(C(F)(F)F)nc4c(C(F)(F)F)cccc34)CC2)c1,25.6

# Biological target: Hexose transporter 1 (Plasmodium falciparum) (UniProt O97467)
# Experiment: ST_JUDE_LEISH: Cytotoxicity at 2uM final concentration against transgenic Leishmania Mexicana promastigotes LmPfHT that are glucose transport deficient and complemented with the Plasmodium falciparum hexose transporter. Activity is measured by DNA content using SYBR green in vitro
# Format: functional
row,Compound,inhibition [%]
1,O=C(Cc1ccccc1)NC1(c2ccccc2)CCN(CCc2c[nH]c3ccc(F)cc23)CC1,0.25
2,Cc1ccc2c(NC(=O)Nc3ccc(N(C)C)cc3)cc(C)nc2c1,5.56
3,O=C(Nc1cccc(CN2CCCN(Cc3ncc[nH]3)CC2)c1)c1ccc(-c2ccccc2)cc1,1.21
4,Cc1cc(O)c(-c2cc(C(=O)Nc3cccnc3)[nH]n2)cc1C,4.46
5,O=C(Nc1ccc(OC2CCN(Cc3ccc(F)cc3)C2)c(Cl)c1)c1ccccc1 (stereo not given),9.58
6,CCOc1ccc(N2CCN(CCCCNC(=O)c3ccc(NC(=O)c4ccc(Cl)cc4)cc3)CC2)c(OCC)c1,1.88
7,COc1cc(C)nc2ccc(NC(=O)Nc3ccccc3[N+](=O)[O-])cc12,0.56
8,CC(C)(C)c1ccccc1OCCCON1C(=N)N=C(N)NC1(C)C,59.3
9,Clc1cccc(Nc2ccc3c(N4CCCCC4)ncnc3n2)c1,10.8
10,O=C(Nc1ccc(Cl)cc1)c1ccc(S(=O)(=O)NCC2CCN(CC3CCCCC3)CC2)cc1,1.04
11,N#Cc1ccc(N(CCOC(=O)c2ccc(Br)s2)Cc2ccccc2C(F)(F)F)cc1C(F)(F)F,4.9
12,N#Cc1ccc(-c2cnc3ccc(NCCc4cccnc4)nn23)cc1,-0.84
13,O=C(/C=C/c1ccc(Cl)c(Cl)c1)NCCCCCN1CCCN(C(=S)Nc2ccc(Cl)cc2)CC1,1.56
14,CCCCCOc1ccc(C(=NC)N(CCCCC)CCCCC)c2ccccc12,10.9
15,Cn1nc(-c2ccccc2F)c2cc(C(=O)NC3CCN(Cc4ccccc4)CC3)sc21,-1.6
16,CC(CCON1C(N)=NC(N)=NC1(C)C)c1ccc(Cl)cc1 (stereo not given),29.5
17,Clc1ccccc1CCNCC1CCN(CC2CCCCC2)CC1,5.3
18,Oc1ccccc1CN1CCN(C(c2ccccc2)c2ccccc2)CC1,6.5
19,CC(CN1CCN(C)CC1)C(=O)Nc1ccc(-c2cccc(-c3nc4cc(C(F)(F)F)ccc4[nH]3)c2)cc1 (stereo not given),0.32
20,O=C(/C=C/c1ccc(C(F)(F)F)cc1)NCCCCCN1CCCN(C(=O)Nc2ccc(Cl)cc2)CC1,4.49

row,Compound,inhibition [%]
1,O=C(C=Cc1cn(-c2ccccc2)nc1-c1cccs1)N1CCN(c2ccncc2)CC1,0.46
2,COc1ccc(NC(=O)[C@H](Cc2ccccc2)Nc2cc(C)nc(NCCc3ccccn3)n2)cc1,5.3
3,O=C(Nc1cccc(-c2cccc(-c3nc4cc(C(F)(F)F)ccc4[nH]3)c2)c1)c1cccnc1Cl,0.52
4,CCCCCN1CCCC1CNS(=O)(=O)c1ccc(C(=O)Nc2cccc(C(F)(F)F)c2)cc1 (stereo not given),0.61
5,CCOC(=O)/C(=N\OC(C)(C)C(=O)NCc1ccc(O)c(O)c1)c1csc(NC(c2ccccc2)(c2ccccc2)c2ccccc2)n1,-1.09
6,NC(=O)Nc1ccc2c(Nc3ccc(OCc4ccccc4)cc3)ncnc2c1,-0.35
7,NCc1cccc(-c2ccccc2CNC2CCN(Cc3ccccc3)CC2)c1,5.52
8,O=C(NCC1CCC(CNCCCc2ccccc2)CC1)Nc1ccc(Cl)c(Cl)c1 (stereo not given),0.18
9,O=C(Cc1cccnc1)Nc1cccc(-c2cccc(-c3nc4cc(C(F)(F)F)ccc4[nH]3)c2)c1,1.57
10,COc1ccc(NC(=O)c2ccc(-c3cccc(OCc4ccccc4)c3)cc2)cc1N1CCN(C)CC1,0.6
11,COCCNCc1cccc(C#Cc2cc3ncnc(Nc4ccc(OCc5cccc(F)c5)c(Cl)c4)c3s2)n1,5.8
12,CCCNC[C@@H](O)[C@H](Cc1ccccc1)NC(=O)c1cc(NCC)cc(N2CCCCS2(=O)=O)c1,2.32
13,Cc1c(S(=O)(=O)Nc2cccc(CCN3CCCCC3CCN3CCCC3)c2)sc2ccc(Cl)cc12 (stereo not given),2.14
14,COc1cccc(C(=O)NCc2nnc(S)n2-c2ccc(Cl)c(Cl)c2)c1,0.68
15,CC(=O)Nc1ccc(Nc2ncc([N+](=O)[O-])c(Nc3ccccc3C(N)=O)n2)cc1,1.61
16,CCC(C(=O)Nc1cc(=O)[nH]c2nc(-c3ccco3)nn12)c1ccccc1 (stereo not given),1.55
17,CCC(CO)NCC(O)Cn1c2ccc(Cl)cc2c2cc(Cl)ccc21 (stereo not given),5.96
18,COC(=O)c1cccc(NC(=O)NC2CCN(c3ccnc(Nc4ccc(F)cc4)n3)C2)c1 (stereo not given),1.14
19,NC(=O)c1cccc(C(=O)Nc2cccc(-c3ccc(-c4nc5ccccc5[nH]4)s3)c2)c1,1.48
20,Nc1ccnc(N2CCC(CCOc3cc(C(F)(F)F)nc4c(C(F)(F)F)cccc34)CC2)c1,43.4
